# Data from PubChem BioAssay AID485364 (National Center for Advancing Translational Sciences (NCATS), 2010).
# Several values for one entry are separate records, joined by “and”; a condition that tells them apart may be missing. Equal values may be shown once. The campaign covered roughly 360,000 compounds. About 11,000 (3.1%) were called active. Another 4% or so got no clear call; they are omitted. Calls follow the shape of the dose curve; as a rule, active = well fitted inhibition curve with a large enough effect; inconclusive = small, poorly fitted or top-dose-only effect; inactive = no such curve, though single readings can be large or run the other way. What follows is part of a selection rich in actives, with near analogues and random picks from the rest. Where a structure was tested more than once in an assay, its records may differ in their call.
# Target: Schistosoma mansoni thioredoxin glutathione reductase (TGR) (UniProt Q962Y6)
# Experiment: qHTS Assay for the Inhibitors of Schistosoma Mansoni Peroxiredoxins; also: nearly all actives have a fitted effect of over 60% in size
# Conditions: purified TGR, DTNB reduction, TNB absorbance 405 nm; series mostly up to 114 µM; activity change, negative = inhibition: at the top concentration
# In short: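 Kinetic colorimetric format: TGR-catalysed, NADPH-driven DTNB reduction monitored via TNB absorbance. Enzyme dispensed at 20 nM; compound exposure 15 min at room temperature before reaction start.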
# % is scaled to controls: 0 for no effect and ±100 for the full control effect; potency is read from the fitted curve at half-maximal effect.
SMILES,"activity change, negative = inhibition",Potency
O=C(CSc1nnnn1-c1ccccc1)NCc1ccco1,,79.4 µM (active)
Cc1cccc(NC(=O)Cn2c(=O)n(CCC(C)C)c(=O)c3cccnc32)c1,-5.21% (inactive),
CCN(CCCNC(=O)Cn1ncc2c([nH]c3ccccc32)c1=O)c1cccc(C)c1,-0.871% (inactive),
CCOC(=O)Nc1ccc2c(c1)N(C(=O)CCCl)c1ccccc1[S@]2=O,,14.1 µM (active)
CCOC(=O)C(=O)Nc1nc(-c2ccccc2)c(CC)s1,2.86% (inactive),
CCOc1ccc(-c2nonc2NC(=O)c2oc3ccc(CC)cc3c2C)cc1,-2.35% (inactive),
CCOc1ccc(C(C)=O)cc1COC(=O)CN1C(=O)NC2(CCCC2)C1=O,,10 µM (active)
Cc1ccccc1NC(=O)c1cc2c([nH]c1=O)CC(C)(C)CC2=O,2.06% (inactive),
COc1ccc(NC(=O)CSc2nccn2C2CCCC2)cc1OC,-4.83% (inactive),
CCC/C=C(\CCC)C(NC(=O)Cc1ccccc1)c1ccc(C(=O)OC)cc1 (configuration not stated),-12.9% (inactive),
Cc1ccccc1C(CC(=O)c1cccs1)C(C#N)C#N (configuration not stated),,3.16 µM (active)
CCc1ccccc1NS(=O)(=O)c1ccc2nc(-c3ccccc3)[nH]c2c1,-1.94% (inactive),
O=C(Nc1ccc(Cl)cc1)c1cccc(OC(=S)N2CCOCC2)c1,6.44% (inactive),
COc1ccc(OC)c(NC(=O)Cc2cccs2)c1,14.7% (inactive),
O=C(O)c1ccccc1NC(=O)c1ccccc1-c1ccccc1C(=O)O,-11.9% (inactive),
CC(C)(C)c1ccc(C(=O)NNC(=O)Cc2ccccc2)cc1,4.42% (inactive),
Cc1ccc(OCC(=O)c2cc(C)n(Cc3ccco3)c2C)c([N+](=O)[O-])n1,,35.5 µM (active)
Cc1ccccc1-c1nc(CS(=O)(=O)CC(=O)NC(C)c2ccccc2)c(C)o1 (configuration not stated),,inactive and 39.8 µM (active)
Cn1c(=O)c(=O)n(C)c2cc(NC(=O)c3ccccc3Br)ccc21,0.681% (inactive),
Cc1cc(C)c(C#N)c(SCc2[nH]nc3c2C(c2ccccc2)C(C#N)=C(N)O3)n1 (configuration not stated),,22.4 µM (active)
CS(=O)(=O)n1nc(-c2ccccc2)nc1NCc1ccco1,,44.7 µM (active)

SMILES,"activity change, negative = inhibition",Potency
Cc1ccc(OCC(=O)Nc2ccccc2C(=O)NC2CC2)cc1C,,35.5 µM (active)
Cc1cc(C)c2oc(-c3cccc(NC(=O)c4cccc(F)c4)c3C)nc2c1,1.22% (inactive),
CC(=O)c1ccc(NC(=O)c2nc3nc(C)cc(C(F)F)n3n2)cc1,-2.5% (inactive),
Cc1ccc(-c2onc(C)c2C)cc1S(=O)(=O)Nc1ccccn1,-11.7% (inactive),
COC(=O)c1scc(-c2ccccc2)c1S(=O)(=O)Nc1ccccc1,20.7% (inactive),
CCOC(=O)C1(Cc2ccccc2C)CCCN(S(C)(=O)=O)C1 (configuration not stated),4.13% (inactive),
Cc1ccc(C(=O)Cn2cccn2)cc1,2.69% (inactive),
COc1ccc(Cl)cc1NC(=O)CSc1nc(=O)[nH]c2c1CCCC2,-13.1% (inactive),
CCOC(=O)C(NS(=O)(=O)c1ccc(C)cc1)(C(F)(F)F)P(=O)(OCC(C)C)OCC(C)C (configuration not stated),,22.4 µM (active)
CC(=O)N(Cc1cc(=O)[nH]c2ccccc12)c1ccc(C)cc1C,-2.87% (inactive),
COc1ccc(C(=O)C2CN(C)CC2C(=O)c2ccc(OC)cc2)cc1 (configuration not stated),-1.68% (inactive),
O=C(/C=C/c1ccco1)NC(=S)N1CCCCC1,,25.1 µM (active)
Cc1cccc(N2CCN(C(=O)c3ccc4c(c3)CCN4S(=O)(=O)c3ccccc3)CC2)c1C,4.82% (inactive),
CCc1ccc(CNCc2c(C(=O)O)n(Cc3ccc(F)cc3Cl)c3cc(OC)ccc23)cc1,7.86% (inactive),
CCCCn1c(N)c(N(CC)C(=O)c2ccc(N(C)S(=O)(=O)c3ccc(C)cc3)cc2)c(=O)[nH]c1=O,-3.62% (inactive),
COc1ccccc1N1CCN(CC(=O)NC(=O)NCc2ccco2)CC1,3.23% (inactive),
O=c1cc2nc(-c3ccccc3)nc(SCCOc3ccc(Cl)cc3)n2[nH]1,0.903% (inactive),
COc1cc(C2c3c(oc4ccccc4c3=O)C(=O)N2c2nc(C)c(C)s2)ccc1O (configuration not stated),-26.8% (inactive),
O=C(c1cnn(-c2ccc(F)cc2)c1-n1cccc1)N1CCN(c2ccc(F)cc2)CC1,1.41% (inactive),
COc1cccc(C(=O)NCC(=O)OCc2cc(=O)n3ccsc3n2)c1,-12.5% (inactive),
COc1ccc(CNc2nc(-c3ccc(Cl)cc3)nn2C(=O)c2ccccc2)cc1,2.53% (inactive),

SMILES,"activity change, negative = inhibition",Potency
Cc1ccc(C)c(NC(=O)CSC2=Nc3ccccc3N=C(c3ccc(F)cc3)C2)c1,-2.76% (inactive),
CC(CNC(=O)c1nnc(Cc2cccc(F)c2)o1)c1ccccc1 (configuration not stated),2.57% (inactive),
CCCCNC(=O)C1CCCN(c2nnc(C)c3c(C)n(-c4ccc(Cl)cc4)nc23)C1 (configuration not stated),-3.38% (inactive),
COc1cccc2c1CCC(NC(C)=O)C2=O (configuration not stated),-13.1% (inactive),
COc1cccc(CNCc2c(C(=O)O)n(Cc3ccc(C)cc3)c3cc(C)ccc23)c1OC,5.78% (inactive),
COc1ccc(CCNc2ncnc3c2cnn3-c2ccc(C)cc2)cc1,-0.478% (inactive),
Cc1ccc2cccc(NC(=O)c3cccc4ccccc34)c2n1,-0.566% (inactive),
O=C(Nc1ccc2nc(SCC(=O)N3CCCc4ccccc43)sc2c1)c1ccc(Cl)cc1,9.24% (inactive),
COc1ccc(-c2nc3c4ccccc4n(CC(=O)Nc4ccc(C(C)=O)cc4)c(=O)n3n2)cc1,13.4% (inactive),
CC(C)c1ccc2oc(-c3cc(NC(=O)c4cccs4)ccc3Cl)nc2c1,-0.467% (inactive),
Cc1ccccc1CSc1nc2c([nH]c3ccccc32)c(=O)n1C,7.19% (inactive),
COc1cc(C(=O)NC(=S)NCc2ccco2)cc(OC)c1OC,3.26% (inactive),
COc1ccc(NC(=O)c2sc3nc[nH]c(=O)c3c2C)cc1,-1.14% (inactive),
COc1ccc(OC)c(-c2csc(-c3c(N)c(C(=O)c4ccccc4)n4ccccc34)n2)c1,-0.11% (inactive),
Cc1ccc(/C=C/C(=O)Nc2cc(S(=O)(=O)N3CCCCCC3)ccc2OCC(F)(F)F)o1,-10.1% (inactive),
CC(=O)Nc1ccc(NC(=O)C2CCCN(S(=O)(=O)c3ccc4c(c3)CCCC(=O)N4)C2)cc1 (configuration not stated),10.8% (inactive),
CC1=C(C(=O)OCc2ccc(C)cc2)C(c2c(Cl)cccc2Cl)CC(=O)N1 (configuration not stated),-1.29% (inactive),
CC1=C(c2ccc(C)c(C)c2)S(=O)(=O)NC1=NCc1ccccc1Cl,0.753% (inactive),
Cc1oc(C)c2c(=O)cc(-c3ccc4c(c3)OCO4)cc(OC(=O)c3ccc(Cl)cc3)c12,-17.2% (inactive),
COC(=O)c1ccc(/C=C2/C(=O)Oc3ccccc32)cc1,-5.95% (inactive),
